# Experimental data as given in the supplement of paper PMC6992640.
# ± gives the standard deviation of the averaged measurements.
# Legend:
# Test in all cases: cell viability (% of vehicle); higher = less cytotoxic
# Details in all cases: 10 µM; 72 h
# [1] = tested on: HCI01 (cells of a triple-negative basal-like breast cancer xenograft)
# [2] = tested on: HCI03 (cells of an ER-positive luminal breast cancer xenograft)
# [3] = tested on: HCI09 (cells of a triple-negative luminal androgen receptor type breast cancer xenograft)
# [4] = tested on: HCI11 (cells of an ER-positive luminal breast cancer xenograft)
# [5] = tested on: HCI13 (cells of an ER-positive luminal breast cancer xenograft)
# [6] = tested on: HCI16 (cells of a triple-negative basal-like breast cancer xenograft)
# [7] = tested on: UCD52 (cells of a triple-negative basal-like breast cancer xenograft)
# [8] = tested on: WHIM2 (cells of a triple-negative basal-like breast cancer xenograft)
# [9] = tested on: WHIM30 (cells of a triple-negative basal-like breast cancer xenograft)
# 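Note: PDX cells carrying CMV promoter-driven luciferase, viability read as total photon flux per second by IVIS imaging following D-luciferin, vehicle control 0.1% DMSO.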
SMILES,cell viability [1],cell viability [2],cell viability [3],cell viability [4],cell viability [5],cell viability [6],cell viability [7],cell viability [8],cell viability [9]
CN(CC=CC#CC(C)(C)C)Cc1cccc2ccccc12.Cl [Terbinafine HCl],93.6 ± 30,99,86.02 ± 0.12,81.6,73 ± 1.7,123,70.5 ± 7.4,62.8 ± 10,91.1 ± 1.7
CN(C)CCCOc1nn(Cc2ccccc2)c2ccccc12.Cl [Benzydamine HCl],171 ± 76,85.4,79 ± 16,104,66.2 ± 11,163,100.3 ± 0.44,116 ± 6.4,123 ± 18
CC1CCN(C(=O)CC#N)CC1N(C)c1ncnc2[nH]ccc12 (stereo not drawn),169 ± 6.3,143,81.1 ± 1.5,110,126 ± 11,151,136 ± 23,95.8 ± 7.4,160.4 ± 0.81
Nc1ccn(C2CCC(CO)O2)c(=O)n1 (stereo not drawn) [Zalcitabine],90.1 ± 3.1,124,102 ± 5.5,93.5,91.99 ± 0.76,128,104 ± 10,85.08 ± 0.32,176 ± 35
CN(C)CCCN1c2ccccc2CCc2ccccc21.Cl [Imipramine (hydrochloride)],104 ± 14,88.1,84.9 ± 5.2,60,95.1 ± 1.8,119,90.4 ± 7.2,82.5 ± 12,79.7 ± 8.5
COC(=O)Nc1nc2ccc(C(=O)c3ccc(F)cc3)cc2[nH]1 [Flubendazole],104 ± 3.6,103,103 ± 2.5,81.8,102 ± 8.7,140,80.3 ± 3.1,139 ± 36,106.1 ± 0.14
C=CC[C@@H]1/C=C(\C)C[C@H](C)C[C@H](OC)[C@H]2O[C@@](O)(C(=O)C(=O)N3CCCC[C@H]3C(=O)O[C@H](/C(C)=C/[C@@H]3CC[C@@H](O)[C@H](OC)C3)[C@H](C)[C@@H](O)CC1=O)[C@H](C)C[C@@H]2OC [Tacrolimus (FK506)],55.9 ± 45,112,50.6 ± 16,85.4,99.2 ± 6.4,92,83.4 ± 4.2,85.9 ± 20,166 ± 19
COc1ccccc1Oc1c(NS(=O)(=O)c2ccc(C(C)(C)C)cc2)nc(-c2ncccn2)nc1OCCO [Bosentan],110 ± 16,95.1,71.1 ± 21,86.4,83.7 ± 5.7,104,111 ± 2.8,114 ± 36,114 ± 3.2
NC(=O)Cc1cccc(C(=O)c2ccccc2)c1N [Nepafenac],117 ± 21,101,94.6 ± 3.9,95.4,84.1 ± 5.7,94.2,104 ± 1.5,159 ± 69,136 ± 14
Cl.O=C1CC2(CCCC2)CC(=O)N1CCCCN1CCN(c2ncccn2)CC1 [Buspirone HCl],110 ± 16,95.5,91.3 ± 8.6,101,76.7 ± 2,119,106 ± 3.5,104.3 ± 0.12,90.4 ± 8.1
C=CC1=C(C(=O)O)N2C(=O)C(NC(=O)C(=NO)c3csc(N)n3)C2SC1 (stereo not drawn) [Cefdinir],96.2 ± 11,138,107 ± 6.3,120,130 ± 4.8,121,96.6 ± 12,98.1 ± 22,114 ± 8
CC(C)(OCc1nn(Cc2ccccc2)c2ccccc12)C(=O)O [Bindarit],86.5 ± 68,133,95.7 ± 2.3,86.6,136 ± 0.14,117,83.1 ± 3.1,110 ± 19,149 ± 27
CC12CCC3c4ccc(O)cc4CC(CCCCCCCCCS(=O)CCCC(F)(F)C(F)(F)F)C3C1CCC2O (stereo not drawn) [Fulvestrant],137 ± 7.5,89.1,65.5 ± 7.2,85.6,53 ± 6.5,95.7,78.9 ± 3.8,77.5 ± 36,129 ± 12
Cc1cccc(-c2nn3c(c2-c2ccnc4ccc(C(N)=O)cc24)CCC3)n1,117 ± 2.1,90.1,115 ± 56,98.7,56.3 ± 6.4,89.8,73.1 ± 3.3,147 ± 41,111 ± 3
CCCCCOC(=O)Nc1nc(=O)n(C2OC(C)C(O)C2O)cc1F (stereo not drawn) [Capecitabine],142 ± 26,114,139 ± 24,124,165 ± 25,120,112 ± 4,108 ± 6.9,162 ± 33
CNCC(O)c1ccc(O)c(O)c1 [L-Adrenaline],131 ± 58,137,142 ± 37,110,121 ± 32,138,112 ± 15,102 ± 7.6,162 ± 8.5
C=C1CCN(C(C)C(O)(Cn2cncn2)c2ccc(F)cc2F)CC1 (stereo not drawn) [Efinaconazole],119 ± 22,148,83.3 ± 19,91.5,126 ± 8.9,165,85.4 ± 5.2,95.9 ± 5.9,161 ± 25
Cl.NC12CC3CC(CC(C3)C1)C2 [Amantadine HCl],136 ± 17,117,104 ± 1.4,98.7,120 ± 7.4,132,93.3 ± 2.1,107 ± 17,105 ± 1.4
COc1cc2ncnc(Nc3ccc(F)c(Cl)c3)c2cc1OCCCN1CCOCC1 [Gefitinib (ZD1839)],95.6 ± 51,55.3,77.9 ± 22,110,63.3 ± 1.6,94.8,52.2 ± 1.3,47.8 ± 2.2,128.3 ± 1.1
OC(Cn1cncn1)(Cn1cncn1)c1ccc(F)cc1F [Fluconazole],71.5 ± 43,153,99.3 ± 22,94.2,112 ± 4.8,119,76.5 ± 8.7,99.2 ± 27,180 ± 2.3
O=c1[nH]c(=O)n(C2CC(O)C(CO)O2)cc1F (stereo not drawn) [Floxuridine],122 ± 5.9,103,103 ± 20,131,84.4 ± 5.7,161,167 ± 12,105 ± 13,149 ± 34
CC12CCC3c4ccc(O)cc4CCC3C1CCC2OC(=O)CCC1CCCC1 (stereo not drawn) [Estradiol Cypionate],168 ± 2.2,101,96.6 ± 4.5,93.1,180 ± 16,147,92 ± 6.5,110 ± 10,130 ± 12
